Consider eleven molecules from PubChem BioAssay (EPA / NIEHS).

Inconclusive results are not listed. Active and inactive are the calls of the source. How the source made its calls: active means hit-call score of the fitted dose curve at least 0.9, where 1 is the maximum; inconclusive means response in the unintended direction; inactive means score below 0.9.

Sequence of human Peroxisome Proliferator-activated Receptor alpha (PPARa), PPARA (gene 5465) (Q07869 whole entry, looked up): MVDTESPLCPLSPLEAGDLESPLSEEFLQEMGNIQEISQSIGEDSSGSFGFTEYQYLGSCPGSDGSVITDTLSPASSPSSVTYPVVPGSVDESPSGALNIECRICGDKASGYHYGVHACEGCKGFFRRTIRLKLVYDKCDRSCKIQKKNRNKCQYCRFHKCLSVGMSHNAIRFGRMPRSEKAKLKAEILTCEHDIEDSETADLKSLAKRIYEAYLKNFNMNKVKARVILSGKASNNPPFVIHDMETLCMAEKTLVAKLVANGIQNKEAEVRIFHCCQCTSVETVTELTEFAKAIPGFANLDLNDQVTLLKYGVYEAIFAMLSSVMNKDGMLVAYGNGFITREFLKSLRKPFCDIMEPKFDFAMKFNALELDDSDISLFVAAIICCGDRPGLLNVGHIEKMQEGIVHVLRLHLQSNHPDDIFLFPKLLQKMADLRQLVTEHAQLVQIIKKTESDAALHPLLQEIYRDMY
Sequence of Estrogen receptor beta (Homo sapiens) (Q92731 whole entry, looked up, the tested form may be a part): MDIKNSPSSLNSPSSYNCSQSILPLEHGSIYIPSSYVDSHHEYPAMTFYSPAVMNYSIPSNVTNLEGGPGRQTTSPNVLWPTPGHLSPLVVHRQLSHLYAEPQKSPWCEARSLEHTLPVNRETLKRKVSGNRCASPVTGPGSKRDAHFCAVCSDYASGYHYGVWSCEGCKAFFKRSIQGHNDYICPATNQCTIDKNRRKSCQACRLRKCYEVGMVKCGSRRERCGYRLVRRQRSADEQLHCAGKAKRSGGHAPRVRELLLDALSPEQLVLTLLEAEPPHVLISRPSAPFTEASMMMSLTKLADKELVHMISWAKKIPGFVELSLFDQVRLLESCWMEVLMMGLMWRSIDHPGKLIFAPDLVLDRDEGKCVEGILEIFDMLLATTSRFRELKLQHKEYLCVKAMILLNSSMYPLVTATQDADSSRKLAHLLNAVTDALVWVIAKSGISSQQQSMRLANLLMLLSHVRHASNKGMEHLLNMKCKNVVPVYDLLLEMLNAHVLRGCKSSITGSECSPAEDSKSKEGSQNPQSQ

One experiment deals with Estrogen receptor beta (Homo sapiens) (UniProt Q92731). As to the kind of experiment: OT_ER_ERbERb_0480: Odyssey Thera (OT) 8-hour HEK293T Protein-Complementation Assay for Estrogen Receptor-beta/-beta Homodimer (AID 2283357).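 Further: active means signal gain over DMSO baseline.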 The gist of the method:
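Readout: increase in mean fluorescence intensity (nucleus for agonists; nucleus plus cytoplasm for antagonists) relative to DMSO, from a reporter-fragment complementation of human ER-beta LBD homodimer in HEK293T cells dosed 8 hours.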
With `O=C(Cl)c1cccc(C(=O)Cl)c1`, the call was inactive.

Take `CCCC/C=C\CCCCCCCCCC=O`: the molecule was classed as inactive.

For `O=C[C@@H](O)[C@H](O)[C@H](O)CO`, the molecule was called inactive.

In the case of `CC1(C)C(=O)N(Br)C(=O)N1Cl`, the outcome was inactive.

`CCCCCCCCCCN`: the molecule was called inactive.

Take `CCCCCC(CO)CCC` (stereo unspecified): the outcome was inactive.

On to `C=O`, for which the result was inactive.

A word on the AC50: it is the concentration at which the activity in the assay is half-maximal. Turning to `Cc1ccc(C(C)C)cc1O`, the AC50 was 63.6 µM (active).

The next experiment concerns the target human Peroxisome Proliferator-activated Receptor alpha (PPARa), PPARA (gene 5465) (UniProt Q07869). Put plainly: NVS_NR_hPPARa: NovaScreen (NVS) Nuclear Receptor Binding Assay for human Peroxisome Proliferator-activated Receptor alpha (PPARa) (AID 2283359).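 Further: activity means loss of TR-FRET signal versus DMSO baseline.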 The gist of the method:
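Cell-free binding assay with extracted human protein, read by TR-FRET 1 h after chemical dosing. Loss of signal relative to DMSO baseline indicates binding. Primary screen used duplicate single concentration (25 uM); actives followed up in concentration series.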
As to `CCCCCOC(=O)CCC`, the molecule was classed as inactive.

As for `COc1cc(C(C)(C)C)c(O)c(C(C)(C)C)c1`, the outcome was inactive.

Consider `CCCCCCCCCCCCCCCC(=O)O`, for which the molecule was called inactive.
